# ABHD5-PLIN5 inh: blocks binding of human ABHD5 to perilipin-5; Split G. princeps luciferase complementation, luminescence, 4 h; Q00G26+Q8WTS1; hit rate 0.78% among 360,000; inhibition, % at 4 µM;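 active = inhibition above the mean inhibition across every tested compound plus 3 SD, cut at about 22% in these data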;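 also: 0% = DMSO only wells and the 100% control is not disclosed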
# LANA-H2B inh: blocks KSHV LANA binding to histone H2A/H2B | Q9QR71 | cell-free LANA-H2A/H2B peptide, fluorescence polarization | inhibition, % (no concentration beside the values) | hit rate 0.6% among 320,000; in the data active = inhibition mostly above about 10%, no sharp cut-off; inactive = mostly below about 6.7%
# PRMT1 FP inh: blocks human protein arginine methyltransferase 1. Q99873. recombinant PRMT1, activity-based probe fluorescence polarization. inhibition, % at 2.79 µM. hit rate 1.3% among 370,000;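 active = inhibition above about 21% made by adding two undisclosed values, limit read from the data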
# Target sequence (Q99873 whole entry, looked up): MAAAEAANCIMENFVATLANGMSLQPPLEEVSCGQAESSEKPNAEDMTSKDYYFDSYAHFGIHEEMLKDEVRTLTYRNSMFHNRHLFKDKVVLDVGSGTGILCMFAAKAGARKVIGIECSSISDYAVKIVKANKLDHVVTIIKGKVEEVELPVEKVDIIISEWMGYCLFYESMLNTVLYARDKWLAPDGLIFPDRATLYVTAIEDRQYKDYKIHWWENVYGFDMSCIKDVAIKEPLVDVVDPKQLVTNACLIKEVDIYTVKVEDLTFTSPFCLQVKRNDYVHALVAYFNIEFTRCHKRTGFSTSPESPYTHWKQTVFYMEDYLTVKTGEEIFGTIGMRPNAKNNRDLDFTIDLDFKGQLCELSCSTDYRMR
# rCAG binder: r(CAG) repeat RNA binding; TO-PRO-1 dye displacement fluorescence; inhibition, % at 3 µM; hit rate 1.3% among 370,000;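 active = inhibition above the plate cutoff, the mean of all test compounds on that plate plus 3 SD, cut at about 35% in these data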;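 also: 0% = DMSO alone and 100% = 100 µM mitoxantrone as full dye displacement; higher means more dye released from RNA so lower well fluorescence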
# Rtt109 Vps75: C. albicans Rtt109 histone acetyltransferase inhibition. Q5AAJ8. hit rate 0.16% among 330,000. purified Rtt109/Vps75, ThioGlo CoA-SH fluorescence, 4 h. inhibition, % at 34.9 µM;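 active = inhibition of at least 50% in every replicate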
# ALR inh: human ALR oxidase inhibition via reduced H2O2; P55789; hit rate 3.8% among 290,000; inhibition, % (concentration not given with the values); purified ALR, DTT oxidation, H2O2 HRP-luminol luminescence;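 active = mean replicate inhibition above about 79%, with every replicate also reaching it, limit read from the data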
# Target sequence (P55789 whole entry, looked up): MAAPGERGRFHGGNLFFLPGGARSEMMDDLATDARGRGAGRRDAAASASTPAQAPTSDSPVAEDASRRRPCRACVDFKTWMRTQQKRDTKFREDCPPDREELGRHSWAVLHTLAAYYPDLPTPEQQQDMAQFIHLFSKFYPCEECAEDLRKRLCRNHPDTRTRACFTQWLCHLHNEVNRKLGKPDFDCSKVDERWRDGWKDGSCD
# Numbers without * were called inactive; i = inactive; nt = not tested or not shown. The list is not random: actives were taken first. Their share in the collection is about 5.9%.
SMILES,ABHD5-PLIN5 inh,LANA-H2B inh,PRMT1 FP inh,rCAG binder,Rtt109 Vps75,ALR inh
Cc1cc(=O)oc2c(N)c(O)ccc12,-2.5,3.1,3.8,-0.1,5.3,96.5*
CCN(c1ccc(NC(=O)COC(=O)c2ccc3ccccc3n2)cc1)C(C)C,3.1,-1.1,2.2,-2.8,3.3,96.0*
Cn1c(SCC(=O)N/N=C/C=C\c2ccco2)nc2ccccc21,17.9,-5.2,10.9,10.4,-9.8,85.9*
CCCCc1c(O)nc(SCC(=O)N2CCCCCC2)[nH]c1=O,-1.4,4.2,3.1,0.5,0.0,16.6
Nc1ncnc2[nH]c(=S)[nH]c12,-0.1,nt,1.5,0.2,-3.1,nt
O=C(O)[C@H](Cc1ccccc1)NC(=O)N1CCC(Cc2ccccc2)CC1,1.6,17.9*,2.6,2.8,5.4,-6.4
O[C@H](COc1ccc(F)cc1)CN1CCC(C(O)(c2ccccc2)c2ccccc2)CC1,nt,nt,-1.1,-0.1,nt,nt
Cc1ccc(CNc2ccc(N3CCOCC3)cc2)cc1,-12.1,-0.3,-1.2,-0.8,1.6,98.9*
Fc1ccccc1-n1cc(-c2ccccc2)[nH]c1=S,-3.9,-2.8,10.8,2.0,5.6,93.3*
COC(=O)[C@]12C[C@H](CC(=O)NCC34CC5CC(CC(C5)C3)C4)C(=O)N(Cc3ccc4c(c3)OCO4)C1=C[C@H](COCc1ccccc1)O[C@@H]2C,nt,nt,2.5,9.6,nt,nt
CCOC(=O)c1c(C)[nH]c(C=Nc2ccc(OC)cc2)c1O,-0.7,-2.0,21.7*,3.4,13.3,14.1
Cc1ccc(SCC(=O)Nc2ccc(S(=O)(=O)Nc3ncccn3)cc2)cc1,-2.1,-4.9,2.3,9.9,3.4,89.5*
CCOC(=O)c1c(C)[nH]c(C(=O)NCCc2ccc(OC)c(OC)c2)c1C,-1.8,2.6,-2.1,-3.5,-6.8,-0.8
Oc1cccc(/C=N/N2CCCCC2)c1O,-8.9,-2.6,6.7,8.3,5.3,99.0*
CCCCNC(=O)CS(=O)Cc1nc(-c2cccs2)oc1C (stereo not given),-9.1,1.5,3.0,7.1,-1.7,98.0*
CCN(CC)c1ccc2cc(NC(=O)CCC(=O)O)c(=O)oc2c1,-3.7,0.8,34.0*,-22.5,i,98.6*
Cc1cc2nc(-c3cccc(Cl)c3)c(Cc3cccc(Cl)c3)n2c(C)c1Br,6.0,nt,-2.9,34.5*,nt,nt
O=C(O)C1Nc2c(Cl)cc(Cl)cc2C2C=CCC12 (stereo not given),-0.4,7.5,nt,nt,-3.0,47.9
N=C1C(c2nc3ccccc3s2)=C(O)CN1Cc1ccco1,16.4,-0.2,6.0,8.4,1.2,97.6*
CCOC(=O)c1c(-c2cc(OC)c(OC)c(OC)c2)csc1NC(=O)c1ccccc1,-4.8,nt,-1.3,3.8,nt,nt
CC1CCCCN1C(=O)CSCC(=O)Nc1nc(-c2cccs2)cs1 (stereo not given),-1.2,-2.2,8.2,1.5,2.7,2.9
COc1ccc(CCC(=O)N(C)CC(=O)Nc2ccc(N3CCOCC3)cc2)cc1,-6.9,-0.1,-2.1,-5.5,-0.1,93.6*
Cc1ccsc1C(=O)N1CCN(S(=O)(=O)c2cccs2)CC1,4.8,149.2*,-0.8,0.7,-7.3,-3.5
O=c1cc(-c2ccccc2)oc2ccc3ccccc3c12,3.4,nt,-2.6,5.0,nt,nt
Cc1ccccc1NC(=O)Nc1ccc2c(c1)C(=O)N(C)[C@H]1CC[C@H](CC(=O)NCC3CC3)O[C@@H]1CO2,nt,nt,-1.3,2.0,nt,nt
SMILES,ABHD5-PLIN5 inh,LANA-H2B inh,PRMT1 FP inh,rCAG binder,Rtt109 Vps75,ALR inh
COc1cccc(C(=O)Nc2nc(-c3ccc4c(c3)OCO4)cs2)c1,1.1,15.6,2.8,7.0,-2.9,50.5
COc1ccc(C(=O)N=c2sc3ccccc3n2C)cc1OC,0.6,-2.4,-0.5,-0.7,-2.2,-2.9
O=C(O)/C=C/C(=O)Nc1ccc(C(=O)c2ccccc2)cc1,-1.1,-2.9,2.9,0.5,-7.7,0.6
CC(C)(C)OC(=O)NCc1cc(F)ccc1/C=C/S(=O)(=O)NC1CCCC1,nt,nt,-8.1,-0.1,nt,nt
COc1ccc(NC2CCCN(C(=O)c3cccc(N(C)C)c3)C2)cc1 (stereo not given),-10.8,nt,-1.4,-5.6,3.2,nt
C=CCOc1c(Br)cc(CNn2cn[nH]c2=S)cc1OC,-4.5,0.5,-1.4,1.6,-0.3,92.4*
O=S(=O)(Nc1ccc(-c2ccccc2)cc1)c1ccccc1,-5.4,nt,-0.8,7.7,-3.8,nt
COc1ccc(-c2nc(CS(=O)CC(=O)NCCN3CCCCC3C)c(C)o2)cc1OC (stereo not given),-9.9,8.3,-1.7,-3.9,12.3,99.5*
Cn1nc(C(C)(C)C)cc1C(=O)O,2.4,-1.1,2.5,-1.1,1.6,-5.7
COc1ccc(CCN2C(=O)COc3ccccc3C2C(=O)Nc2c(C)cccc2C)cc1OC (stereo not given),-7.2,nt,-6.0,1.1,nt,nt
COc1ccc(S(=O)(=O)NC(=O)C2(C)CCN2C(=O)Cc2cc(C)cc(C)c2)cc1 (stereo not given),2.1,nt,-1.4,10.8,nt,nt
O=C(/C=C(\Nc1cccc(Cl)c1)c1ccccc1)c1ccccc1,nt,nt,-1.6,2.3,nt,nt
Cc1ccc(C(=O)NC(=S)NNS(=O)(=O)c2ccccc2)cc1,-16.6,1.1,12.1,11.7,6.6,98.3*
O=C(O)CCCC(=O)Nc1cccc(C(=O)Nc2ccccc2C(=O)O)c1,-1.2,1.8,1.4,5.5,-4.4,-3.2
O=C(CNC(=O)c1ccccc1F)OCc1csc(-c2ccccc2)n1,3.4,-2.0,0.7,-7.3,4.8,98.6*
CCC1CCCCN1S(=O)(=O)c1ccc(C(=O)Nc2nnc(-c3cccs3)o2)cc1 (stereo not given),-4.6,1.5,nt,nt,-6.4,97.9*
S=c1[nH]cc(-c2ccccc2)n1-c1ccccc1Cl,-6.8,1.0,7.6,2.7,-9.2,90.2*
CN(C)CCSc1nc(O)c(-c2ccccc2)c(=O)n1-c1ccccc1,12.2,-1.5,20.4,-1.5,9.6,-5.7
CCN1CCCC1CNC(=O)CSCc1nc(-c2ccccc2C)oc1C (stereo not given),6.8,0.7,-0.3,-7.5,-0.2,99.7*
O=C(Nc1ccc(Nc2ccccc2)cc1)C1CC1,4.7,0.8,0.5,4.3,nt,99.7*
CC(NCc1ccco1)C(=O)N1CCCN(C)CC1 (stereo not given),nt,nt,-1.3,3.3,nt,nt
CCN1C(=O)/C(=C\N(C)C)S/C1=N\S(=O)(=O)c1ccc(C)cc1,6.0,0.5,-2.5,-2.6,-3.6,1.1
C#CCSc1nnc(-c2cccc3ccccc23)o1,3.4,-3.7,-0.8,2.9,14.2,97.0*
CC(=O)Oc1ccc2c(c1)Oc1cc(OC(C)=O)ccc1C21OC(=O)c2ccccc21,-8.6,141.6*,nt,nt,-9.0,2.3
COc1cccc(CNC(=O)[C@H]2CCCN2C(=O)[C@H]2CCCN2C(=O)c2ccc(OC(F)(F)F)cc2)c1,nt,nt,-1.4,-2.2,nt,nt
COc1ccc(NCc2nnc(SCC(=O)Nc3cc(C)cc(C)c3)o2)cc1,-7.0,4.5,23.7*,12.9,-0.4,58.7
